L3MBTL1 inh = blocks human L3MBTL1. Q9Y468. AlphaScreen L3MBTL1–H3K9me1 peptide binding. 230,000 tested, 0.66% active. Potency, µM (top dose mostly 57.1 µM), for inactives: top-dose activity, negative = inhibition, actives largely listed as inhibitors; further: nearly all actives have a fitted effect of over 60% in size
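L3MBTL1 50 nM + b-AHA-H3(1-15)K9me1 75 nM, 30 min RT; compound added, 30 min RT; streptavidin donor/Ni-chelate acceptor beads 10 ug/mL each final, 30 min RT dark; AlphaScreen read.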
RECQ1 inh-1 = RECQ1 (human) helicase inhibition. P46063. RECQ1 DNA unwinding, red fluorescence kinetic read. Potency, µM (doses to about 57.3 µM), for the others: at the highest dose activity, negative = inhibition, hits mostly inhibitors. 240,000 tested, 0.54% active. AID 2549;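 further: plate controls were vehicle for no effect and no enzyme for full effect; nearly all actives have a fitted effect of over 30% in size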
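50 nM RECQ1T1 preincubated 15 min with compound in Tris pH 8.0 buffer with MgCl2, DTT, Tween-20 and 2.5 ug/ml poly(dI-dC); started with 200 nM TAMRA/BHQ-2 forked duplex and 2 mM ATP. Unwinding read as fluorescence (525/598 nm), two reads 2 h apart.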
BLM inh = blocks DNA unwinding by human BLM helicase; 350,000 tested, 0.2% active; P54132; Potency, µM (highest dose often 56.1 µM), for inactives: at the highest dose activity change, negative = inhibition, most hits filed as inhibitors; recombinant BLM DNA unwinding, fluorescence dequenching; AID 2528;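 further: plate controls were vehicle for no effect and no enzyme for full effect; nearly all actives have a fitted effect of over 35% in size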
KDM4E inh = blocks human JMJD2E demethylase activity; Potency, µM (titrated, usually from 57.1 µM), without a hit: at the highest dose activity change, negative = inhibition, most hits filed as inhibitors; 230,000 tested, 1.6% active; B2RXH2; JMJD2E catalytic domain, FDH-coupled NADH fluorescence (FDH is formaldehyde dehydrogenase);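 further: 0% = wells with enzyme and -100% = buffer wells without enzyme; nearly all actives have a fitted effect of over 50% in size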
TDP1 inh = blocks human tyrosyl-DNA phosphodiesterase 1; Q9NUW8; recombinant TDP1, AlphaScreen DNA substrate cleavage; Potency, µM (titrated, usually from 130 µM), for the others: at the highest dose activity change, negative = inhibition, actives largely listed as inhibitors; 350,000 tested, 0.28% active; further: nearly all actives have a fitted effect of over 40% in size
Target sequence (Q9NUW8 whole entry, looked up): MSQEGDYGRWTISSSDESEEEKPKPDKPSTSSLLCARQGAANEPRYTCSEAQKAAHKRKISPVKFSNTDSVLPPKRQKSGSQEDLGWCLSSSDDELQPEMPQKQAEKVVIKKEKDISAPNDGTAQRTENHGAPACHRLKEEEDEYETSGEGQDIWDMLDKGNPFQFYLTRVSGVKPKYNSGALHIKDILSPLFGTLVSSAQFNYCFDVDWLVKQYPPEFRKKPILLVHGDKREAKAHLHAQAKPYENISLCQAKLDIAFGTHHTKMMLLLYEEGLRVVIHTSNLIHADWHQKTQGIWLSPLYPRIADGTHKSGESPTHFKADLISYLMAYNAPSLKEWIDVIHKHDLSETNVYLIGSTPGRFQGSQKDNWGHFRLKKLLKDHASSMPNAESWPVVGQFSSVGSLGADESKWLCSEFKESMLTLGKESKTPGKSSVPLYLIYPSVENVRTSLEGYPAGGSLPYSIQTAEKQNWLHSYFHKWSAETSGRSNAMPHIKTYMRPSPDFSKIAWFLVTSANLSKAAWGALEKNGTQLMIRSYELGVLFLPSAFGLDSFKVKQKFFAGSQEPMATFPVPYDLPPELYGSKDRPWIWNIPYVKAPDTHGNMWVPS
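Steps: enzyme plus compound, 15 min RT; add biotin/phosphotyrosine-FITC oligonucleotide (15 nM final), react 5 min; add donor/acceptor beads (10 ug/ml final), 10 min; read AlphaScreen. Tdp1 at 1 nM final.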
APE1 inh = inhibitors of human APE1 endonuclease; P27695; recombinant APE1, TAMRA/BHQ-2 abasic DNA cleavage fluorescence; Potency, µM (highest dose often 65.8 µM), inactives show at the highest dose activity change, negative = inhibition, usual class: inhibitors; 350,000 tested, 0.35% active;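 further: plate controls were vehicle for no effect and reference inhibitor for full effect; nearly all actives have a fitted effect of over 55% in size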
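Substrate: short duplex with […] THF abasic site, 5'-TAMRA and 3'-BHQ-2, 50 nM final. APE1 at 0.75 nM, preincubated 15 min RT with compound. Fluorescence increase from first to third read measured activity.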
RECQ1 conf = confirmation of human RECQ1 helicase inhibitors; RECQ1 helicase DNA unwinding, fluorescence; Potency, µM (top dose mostly 229 µM), for inactives: top-dose activity change, negative = inhibition, actives largely listed as inhibitors; shares compounds with RECQ1 inh-1; 610 tested, 28% active; further: nearly all actives have a fitted effect of over 45% in size
ADP FP counter = counter-screen for RECQ1 inhibitors: ADP displacement; shares compounds with RECQ1 inh-1; ADP fluorescence polarization displacement counterscreen; Potency, µM (highest dose often 228 µM), without a hit: at the top dose activity change, negative = inhibition, actives largely listed as inhibitors; 530 tested, 27% active; further: nearly all actives have a fitted effect of over 45% in size
RECQ1 inh-2 = RECQ1 helicase inhibition confirmed, round 2; AID 504841; 1,100 tested, 15% active; shares compounds with RECQ1 inh-1; Potency, µM (titrated, usually from 119 µM), for inactives: top-dose activity, negative = inhibition, usual class: inhibitors; recombinant RECQ1 DNA unwinding, red fluorescence; further: nearly all actives have a fitted effect of over 50% in size
* hit, by the source's call; i = inactive; u = inconclusive; x = not tested or not shown; [ ] = remark or other dose. This excerpt belongs to a sample that is enriched for hits. Unless noted, the call rests on the fitted dose curve; in most records, active means well fitted curve in the direction sought with a large enough effect; inconclusive means small, poorly fitted or top-dose-only effect, or another doubt; inactive means no such curve, though single readings can be large; an effect the other way counts as inactive or inconclusive. Unless noted, on the % scale 0 is the no-effect control and ±100 the full control effect; potency means the concentration at half of the fitted maximal effect.

SMILES | L3MBTL1 inh | RECQ1 inh-1 | BLM inh | KDM4E inh | TDP1 inh | APE1 inh | RECQ1 inh-2 | others
CC(=O)Nc1ccc(S(=O)(=O)N2CCN(S(=O)(=O)c3c(F)cccc3F)CC2)cc1 | x | x | x | x | -0.2% | x | x
N#Cc1c(-c2ccco2)nc(SCc2ccc(F)cc2)[nH]c1=O | -16.2% | 10.8% | -5.1% | -3.5% | 4.4% | 1.6% | x
CC1CCCCC1NC(=O)COC(=O)c1c2c(nc3ccccc13)/C(=C/c1ccco1)CC2 (stereo not given) | u | 12.6µM* | u | 15.8µM* | -2.4% | u | u | RECQ1 conf=1.0%[114 µM]
C=CCn1c(SCC(=O)NCC2CCCO2)nc2scc(-c3ccc(OC)cc3)c2c1=O (stereo not given) | x | x | -4.3% | x | 2.2% | 8.2% | x
COc1ccc(Cc2c3cc(OC)c(OC)cc3cc[n+]2C)cc1OC | x | 15.8% | 6.2% | u | x | 12.2% | x
Oc1ccc(N=Cc2ccc(-c3cccs3)s2)cc1 | u | 6.31µM* | u | u | 2.0% | u | x | RECQ1 conf=10.1%[114 µM];ADP FP counter=50.1µM*
CC1CCN(C(=O)COC(=O)c2ccccc2NC(=O)c2ccco2)CC1 | -8.2%[2.29 µM] | 13.0% | -0.9% | 6.7% | -2.6% | 9.7% | x
Nc1cccc2c(=O)[nH]ccc12 | x | 20µM* | -12.9% | x | 16.7% | -6.6% | x | RECQ1 conf=u;ADP FP counter=50.1µM*
COc1ccc(NS(=O)(=O)c2ccc(O)c(NC(=O)c3ccc(S(=O)(=O)N4CCCC4)cc3)c2)cc1 | -8.9% | 4.6% | -5.7% | 5.1% | 2.6% | -2.2% | x | RECQ1 conf=8.2%;ADP FP counter=4.5%
O=S(=O)(c1ccc(-c2nnc(SCc3nnc(-c4ccccc4)o3)o2)cc1)N1CCCC1 | 2.3% | 9.1% | -0.6% | -1.2% | 2.9% | -2.9% | x | RECQ1 conf=8.5%;ADP FP counter=5.9%
NC(N)=NCCC[C@H](N)C(=O)NCC(=O)N[C@@H](CC(=O)O)C(=O)O | x | -13.1% | 4.7% | x | 4.9% | -6.6% | x
CCCOc1ccc(Cc2nn3c(=O)/c(=C/c4ccco4)sc3nc2=O)cc1 | u | 25.1µM* | -4.3% | -2.4% | x | u | u
Cc1ccc2oc(-c3ccc(C)c(NC(=O)/C=C/c4ccco4)c3)nc2c1 | x | x | -1.8% | x | -7.1% | x | x
Cc1ccccc1NC(=O)CN1C(=O)S/C(=C\c2ccc(-c3cc(C(=O)O)ccc3C)o2)C1=O | u | i | -6.7% | 0.5% | x | u | x
O=C(c1ccccc1)c1c2c(cc3sc4ccccc4[n+]13)-c1cccc3cccc-2c13 | -15.9% | 14.1µM* | -15.7% | 15.8µM* | 5.3% | u | 31.6µM*
CC(=O)Oc1cccc(/C=c2\sc3nc(-c4ccco4)nn3c2=O)c1 | u | -20.1% | 0.6% | 7.5% | x | -14.5% | x
CC(C)(C)NC[C@H](O)CSc1nc(-c2ccc(C(N)=O)s2)cs1 | x | x | 50.0% | x | x | x | x
CCN(c1ccc(C)c(C)c1)S(=O)(=O)c1ccc2c(c1)CCN2C(=O)CCC(=O)O | x | -19.6% | -2.1% | -5.5% | 0.0% | -0.5% | x | RECQ1 conf=14.8%;ADP FP counter=-10.8%
O=S(=O)(c1ccccc1)n1c(C(O)c2ccccn2)cc2ccccc21 (stereo not given) | -3.2% | u | -1.6% | -3.5% | 1.2% | 0.0% | -12.9%
CCc1nnc(NS(=O)(=O)c2ccc(NC(=S)NC(=O)/C=C/c3ccccc3)cc2)s1 | 3.5% | u | -9.3% | 8.6% | x | u | u
CC1(C)CO[C@@H](CC(=O)O)CN1 | x | -1.4% | 3.2% | x | 4.9% | -1.5% | x

Bioassay records as filed in PubChem BioAssay.
